Measured values published in the supplement of paper PMC10849652.
Of roughly 7,900 targets only a part is listed; those with a hit were picked by preference. About 0.6% of all pairs of compound and target were hits. A number with no mark means an inactive call.

Legend:
Experiment in all cases: log2 fold change, soluble protein after heating vs DMSO (PISA); higher = thermal stabilisation; K562 cells, 10 uM, 30 min; active = over 0.2 and 3.5 SD of the protein, either way, in both replicates (recomputed)
saracatinib = compound: CN1CCN(CCOc2cc(OC3CCOCC3)c3c(Nc4c(Cl)ccc5c4OCO5)ncnc3c2)CC1 [saracatinib]
Procedure, shortened: (§1)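 K562 cells (2×10^6 cells/mL) were treated with 10 μM compound for 30 min, and aliquots were heated for 3 min over 48°C-58°C. Pooled aliquots were extracted in PBS with 0.5% NP-40 at 4°C, and the supernatant after 21,000xg for 90 min was measured by TMTpro 16plex LC-MS/MS with channel sums equalised. Reported thermal stability, relative to control samples and from duplicates, is a log2 fold change.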

sotrastaurin = compound: CN1CCN(c2nc(C3=C(c4c[nH]c5ccccc45)C(=O)NC3=O)c3ccccc3n2)CC1 [sotrastaurin]
Procedure, shortened: as §1

alvocidib = compound: CN1CC[C@H](c2c(O)cc(O)c3c(=O)cc(-c4ccccc4Cl)oc23)[C@H](O)C1 [alvocidib]
Procedure, shortened: as §1

Tubastatin A = compound: CN1CCc2c(c3ccccc3n2Cc2ccc(C(=O)NO)cc2)C1 [Tubastatin A]
Procedure, shortened: as §1

[1] = compound: CNC(=O)C1=CC=CC=C1NC2=NC(=NC=C2Cl)NC3=C(C=C(C=C3)N4CCOCC4)OC
Procedure, shortened: as §1

defactinib = compound: CNC(=O)c1ccc(Nc2ncc(C(F)(F)F)c(NCc3nccnc3N(C)S(C)(=O)=O)n2)cc1 [defactinib]
Procedure, shortened: as §1

rucaparib = compound: CNCc1ccc(-c2[nH]c3cc(F)cc4c3c2CCNC4=O)cc1 [rucaparib]
Procedure, shortened: as §1

[2] = compound: CNc1nc(-c2ccc3c(N)n[nH]c3c2)cc(N2C[C@@H](C(=O)NC3CCCCC3)CC[C@H]2C)n1
Procedure, shortened: as §1

encorafenib = compound: COC(=O)N[C@@H](C)CNc1nccc(-c2cn(C(C)C)nc2-c2cc(Cl)cc(NS(C)(=O)=O)c2F)n1 [encorafenib]
Procedure, shortened: as §1

[3] = compound: COC(=O)[C@H](CCSC)NC(=O)C1=C(C=C(C=C1)NC[C@H](CS)N)C2=CC=CC=C2
Procedure, shortened: as §1

[4] = compound: COC1=CC=C(C=C1)CN2C=CC3=C2C=C(C=C3)C(=O)NO
Procedure, shortened: as §1

filanesib = compound: CON(C)C(=O)N1N=C(c2cc(F)ccc2F)S[C@@]1(CCCN)c1ccccc1 [filanesib]
Procedure, shortened: as §1

zotarolimus = compound: CO[C@H]1C[C@@H]2CC[C@@H](C)[C@@](O)(O2)C(=O)C(=O)N2CCCC[C@H]2C(=O)O[C@H]([C@H](C)C[C@@H]2CC[C@H](n3cnnn3)[C@H](OC)C2)CC(=O)[C@H](C)/C=C(\C)[C@@H](O)[C@@H](OC)C(=O)[C@H](C)C[C@H](C)/C=C/C=C/C=C/1C [zotarolimus]
Procedure, shortened: as §1

idasanutlin = compound: COc1cc(C(=O)O)ccc1NC(=O)[C@@H]1N[C@@H](CC(C)(C)C)[C@](C#N)(c2ccc(Cl)cc2F)[C@H]1c1cccc(Cl)c1F [idasanutlin]
Procedure, shortened: as §1

alisertib = compound: COc1cc(Nc2ncc3c(n2)-c2ccc(Cl)cc2C(c2c(F)cccc2OC)=NC3)ccc1C(=O)O [alisertib]
Procedure, shortened: as §1

[5] = compound: COc1cc2nc(-c3cc(F)ccc3O)nc(N[C@@H]3CNC[C@H]3C(C)(C)O)c2cc1OC
Procedure, shortened: as §1

gefitinib = compound: COc1cc2ncnc(Nc3ccc(F)c(Cl)c3)c2cc1OCCCN1CCOCC1 [gefitinib]
Procedure, shortened: as §1

[6] = compound: COc1cccc2cc(-c3nc([C@H]4CC[C@H](C(=O)O)CC4)n4ncnc(N)c34)[nH]c12
Procedure, shortened: as §1

lapatinib = compound: CS(=O)(=O)CCNCc1ccc(-c2ccc3ncnc(Nc4ccc(OCc5cccc(F)c5)c(Cl)c4)c3c2)o1 [lapatinib]
Procedure, shortened: as §1

pictilisib = compound: CS(=O)(=O)N1CCN(Cc2cc3nc(-c4cccc5[nH]ncc45)nc(N4CCOCC4)c3s2)CC1 [pictilisib]
Procedure, shortened: as §1

UniProt Q96DX4, sequence (Q96DX4 whole entry, looked up): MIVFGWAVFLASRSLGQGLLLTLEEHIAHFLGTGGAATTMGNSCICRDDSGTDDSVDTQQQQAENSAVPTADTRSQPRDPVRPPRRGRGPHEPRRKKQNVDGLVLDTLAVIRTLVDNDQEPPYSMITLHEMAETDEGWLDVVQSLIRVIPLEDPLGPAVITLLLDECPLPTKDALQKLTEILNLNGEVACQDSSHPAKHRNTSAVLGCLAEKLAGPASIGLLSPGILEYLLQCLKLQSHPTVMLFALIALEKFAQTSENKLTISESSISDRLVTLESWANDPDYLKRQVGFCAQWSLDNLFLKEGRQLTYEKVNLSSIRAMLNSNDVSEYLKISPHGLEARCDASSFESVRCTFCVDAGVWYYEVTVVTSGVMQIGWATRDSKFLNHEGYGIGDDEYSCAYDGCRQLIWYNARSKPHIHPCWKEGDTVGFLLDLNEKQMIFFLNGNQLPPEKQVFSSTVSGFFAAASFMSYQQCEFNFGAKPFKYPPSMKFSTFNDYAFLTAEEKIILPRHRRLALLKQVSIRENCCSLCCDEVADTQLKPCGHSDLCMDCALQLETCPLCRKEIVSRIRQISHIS
UniProt P04049, sequence (P04049 whole entry, looked up): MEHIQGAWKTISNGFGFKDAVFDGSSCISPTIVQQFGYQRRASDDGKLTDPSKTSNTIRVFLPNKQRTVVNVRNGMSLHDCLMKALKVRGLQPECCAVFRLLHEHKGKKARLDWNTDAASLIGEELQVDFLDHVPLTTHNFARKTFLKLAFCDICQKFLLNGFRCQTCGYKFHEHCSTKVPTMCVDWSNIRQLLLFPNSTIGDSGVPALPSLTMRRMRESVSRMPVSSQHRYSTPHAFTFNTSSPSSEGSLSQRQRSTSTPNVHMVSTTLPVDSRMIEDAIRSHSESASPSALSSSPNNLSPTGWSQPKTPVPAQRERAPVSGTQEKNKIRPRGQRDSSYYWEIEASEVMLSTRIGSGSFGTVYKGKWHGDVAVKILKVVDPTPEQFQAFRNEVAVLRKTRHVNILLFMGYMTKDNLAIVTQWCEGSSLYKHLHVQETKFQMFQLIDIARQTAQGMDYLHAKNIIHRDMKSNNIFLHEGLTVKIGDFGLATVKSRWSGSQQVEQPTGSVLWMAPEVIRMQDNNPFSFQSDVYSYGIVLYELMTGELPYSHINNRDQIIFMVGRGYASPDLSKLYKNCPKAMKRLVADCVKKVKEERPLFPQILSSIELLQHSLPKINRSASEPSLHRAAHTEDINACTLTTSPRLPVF
UniProt Q99719, sequence (Q99719 whole entry, looked up): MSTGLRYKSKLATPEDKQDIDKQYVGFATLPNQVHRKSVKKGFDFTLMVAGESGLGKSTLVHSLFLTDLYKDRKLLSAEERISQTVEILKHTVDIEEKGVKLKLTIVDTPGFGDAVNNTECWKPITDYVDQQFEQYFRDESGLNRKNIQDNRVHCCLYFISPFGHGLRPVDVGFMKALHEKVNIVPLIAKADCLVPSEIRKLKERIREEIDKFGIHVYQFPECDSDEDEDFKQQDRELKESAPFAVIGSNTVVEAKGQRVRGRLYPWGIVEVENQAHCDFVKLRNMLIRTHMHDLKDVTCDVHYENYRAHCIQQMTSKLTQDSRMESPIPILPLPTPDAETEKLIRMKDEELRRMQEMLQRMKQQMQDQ
UniProt Q6NT16, sequence (Q6NT16 whole entry, looked up): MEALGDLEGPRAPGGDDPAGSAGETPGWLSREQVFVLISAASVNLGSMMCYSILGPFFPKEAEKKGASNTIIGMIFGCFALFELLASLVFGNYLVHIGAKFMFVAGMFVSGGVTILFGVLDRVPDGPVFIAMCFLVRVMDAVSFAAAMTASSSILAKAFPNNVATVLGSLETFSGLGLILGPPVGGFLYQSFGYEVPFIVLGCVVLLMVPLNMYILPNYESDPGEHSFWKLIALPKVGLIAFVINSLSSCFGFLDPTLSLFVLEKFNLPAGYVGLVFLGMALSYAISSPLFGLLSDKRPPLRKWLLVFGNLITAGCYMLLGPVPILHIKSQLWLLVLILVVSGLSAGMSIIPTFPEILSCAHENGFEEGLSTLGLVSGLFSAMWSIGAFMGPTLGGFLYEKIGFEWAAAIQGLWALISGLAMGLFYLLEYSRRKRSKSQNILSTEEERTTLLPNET
UniProt Q9BXP2, sequence (Q9BXP2 whole entry, looked up): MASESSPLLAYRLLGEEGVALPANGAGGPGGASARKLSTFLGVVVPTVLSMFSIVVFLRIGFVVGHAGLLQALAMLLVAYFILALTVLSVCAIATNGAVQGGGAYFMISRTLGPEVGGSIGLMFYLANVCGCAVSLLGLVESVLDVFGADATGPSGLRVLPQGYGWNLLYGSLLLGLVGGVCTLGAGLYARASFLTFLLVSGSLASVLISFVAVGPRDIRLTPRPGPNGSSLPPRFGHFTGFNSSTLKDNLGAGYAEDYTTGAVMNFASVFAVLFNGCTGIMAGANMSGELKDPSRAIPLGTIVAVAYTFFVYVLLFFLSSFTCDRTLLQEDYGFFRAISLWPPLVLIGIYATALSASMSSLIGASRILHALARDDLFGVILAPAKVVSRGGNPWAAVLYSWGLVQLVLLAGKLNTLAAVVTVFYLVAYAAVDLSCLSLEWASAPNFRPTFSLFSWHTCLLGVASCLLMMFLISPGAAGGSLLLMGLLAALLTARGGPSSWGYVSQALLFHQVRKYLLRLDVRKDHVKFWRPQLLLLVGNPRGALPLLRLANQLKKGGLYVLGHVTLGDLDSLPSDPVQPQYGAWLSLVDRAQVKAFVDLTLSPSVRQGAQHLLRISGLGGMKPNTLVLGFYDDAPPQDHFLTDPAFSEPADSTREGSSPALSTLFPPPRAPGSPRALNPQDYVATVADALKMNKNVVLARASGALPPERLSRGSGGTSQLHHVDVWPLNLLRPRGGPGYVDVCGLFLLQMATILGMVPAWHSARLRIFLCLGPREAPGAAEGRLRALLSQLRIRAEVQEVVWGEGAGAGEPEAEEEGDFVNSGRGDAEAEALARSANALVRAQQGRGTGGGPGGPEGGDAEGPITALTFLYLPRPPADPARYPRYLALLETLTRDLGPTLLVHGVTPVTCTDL
UniProt Q92930, sequence (Q92930 whole entry, looked up): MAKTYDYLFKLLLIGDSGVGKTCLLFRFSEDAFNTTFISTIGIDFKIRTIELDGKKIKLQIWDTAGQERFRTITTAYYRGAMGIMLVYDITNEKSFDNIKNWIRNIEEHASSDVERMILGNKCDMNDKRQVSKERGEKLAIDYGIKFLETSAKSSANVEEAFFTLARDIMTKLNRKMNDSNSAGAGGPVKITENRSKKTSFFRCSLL
UniProt Q8IXJ6, sequence (Q8IXJ6 whole entry, looked up): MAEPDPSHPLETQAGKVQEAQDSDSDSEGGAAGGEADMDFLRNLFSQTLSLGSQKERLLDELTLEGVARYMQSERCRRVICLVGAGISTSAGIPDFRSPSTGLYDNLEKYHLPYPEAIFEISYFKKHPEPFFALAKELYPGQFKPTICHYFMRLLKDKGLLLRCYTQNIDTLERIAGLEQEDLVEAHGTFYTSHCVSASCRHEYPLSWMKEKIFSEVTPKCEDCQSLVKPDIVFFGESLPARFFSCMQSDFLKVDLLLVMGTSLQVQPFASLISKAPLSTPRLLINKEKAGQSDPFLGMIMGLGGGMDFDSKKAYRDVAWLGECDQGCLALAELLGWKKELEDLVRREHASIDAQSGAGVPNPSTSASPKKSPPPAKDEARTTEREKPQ
UniProt O14730, sequence (O14730 whole entry, looked up): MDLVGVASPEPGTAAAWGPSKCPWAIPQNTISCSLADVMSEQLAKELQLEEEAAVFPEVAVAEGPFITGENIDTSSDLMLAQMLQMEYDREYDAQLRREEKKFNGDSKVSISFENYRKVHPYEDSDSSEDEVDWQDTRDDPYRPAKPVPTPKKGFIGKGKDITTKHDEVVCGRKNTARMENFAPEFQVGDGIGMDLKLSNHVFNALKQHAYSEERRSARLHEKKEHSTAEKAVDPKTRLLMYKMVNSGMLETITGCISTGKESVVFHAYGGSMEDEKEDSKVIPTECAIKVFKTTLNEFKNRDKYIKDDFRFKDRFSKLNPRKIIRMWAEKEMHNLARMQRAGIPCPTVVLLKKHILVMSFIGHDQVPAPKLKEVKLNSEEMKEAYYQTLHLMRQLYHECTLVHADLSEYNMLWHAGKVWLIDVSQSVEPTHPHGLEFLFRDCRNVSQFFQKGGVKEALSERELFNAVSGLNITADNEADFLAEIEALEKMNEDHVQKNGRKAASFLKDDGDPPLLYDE

Row | Target | log2 fold change (saracatinib) | log2 fold change (sotrastaurin) | log2 fold change (alvocidib) | log2 fold change (Tubastatin A) | log2 fold change [1] | log2 fold change (defactinib) | log2 fold change (rucaparib) | log2 fold change [2] | log2 fold change (encorafenib) | log2 fold change [3] | log2 fold change [4] | log2 fold change (filanesib) | log2 fold change (zotarolimus) | log2 fold change (idasanutlin) | log2 fold change (alisertib) | log2 fold change [5] | log2 fold change (gefitinib) | log2 fold change [6] | log2 fold change (lapatinib) | log2 fold change (pictilisib)
1 | SLC12A9 (UniProt Q9BXP2) | 0.102 | 0.016 | -0.094 | -0.09 | -0.016 | -0.043 | -0.073 | -0.068 | -0.017 | -0.01 | -0.022 | -0.093 | 0.091 | 0.044 | -0.106 | 0.049 | -0.151 | 0.023 | 0.075 | -0.121
2 | RIOK3 (UniProt O14730) | 0.029 | -0.006 | -0.002 | 0.012 | -0.029 | -0.01 | -0.132 | -0.039 | -0.02 | -0.002 | -0.039 | -0.049 | -0.019 | 0.052 | -0.029 | -0.009 | 0.007 | 0.01 | 0.003 | 0.095
3 | SEPTIN5 (UniProt Q99719) | 0.051 | 0.001 | -0.042 | -0.035 | -0.022 | 0.008 | -0.036 | 0.003 | -0.007 | -0.006 | 0.034 | -0.003 | 0.013 | -0.067 | -0.044 | 0 | 0.006 | 0.02 | -0.035 | 0.08
4 | RABGAP1L isoform 3 (UniProt Q5R372) | 0.063 | -0.042 | -0.001 | -0.059 | 0.018 | -0.055 | -0.05 | -0.005 | 0.078 | 0.035 | -0.108 | -0.026 | -0.006 | -0.05 | -0.008 | -0.025 | 0.035 | 0.033 | 0.012 | -0.066
5 | SIRT2 (UniProt Q8IXJ6) | 0.031 | 0.136 | -0.023 | -0.015 | -0.038 | -0.015 | -0.033 | 0.181 | 0.014 | 0.025 | 0.083 | -0.02 | -0.029 | 0.016 | 0.036 | -0.012 | 0.069 | 0.017 | 0.065 | 0.168
6 | RSPRY1 (UniProt Q96DX4) | -0.073 | -0.01 | 0.001 | 0.009 | -0.037 | 0.013 | 0.118 | 0.126 | 0.04 | 0.009 | -0.065 | 0.01 | -0.01 | -0.061 | -0.051 | -0.006 | 0.048 | 0.031 | 0.046 | 0.054
7 | SART3, A0A499FI31 | -0.011 | -0.13 | -0.291 (active) | 0.035 | 0.021 | -0.448 (active) | -0.156 | -0.041 | 0.025 | 0.001 | 0.059 | -0.036 | 0.054 | -0.044 | -0.042 | -0.192 | -0.019 | -0.019 | 0.016 | -0.083
8 | SAMD4B (UniProt Q5PRF9) | -0.349 | -0.036 | -0.059 | 0.167 | -0.132 |  |  | 0.096 |  |  | 0.075 | 0.139 | 0.072 |  |  | 0.14 | 0.146 |  | -0.036 | -0.044
9 | SLC18B1 (UniProt Q6NT16) | 0.021 | 0.023 | 0.02 | 0.04 | 0.061 | 0.094 | -0.012 | -0.071 | 0.012 | 0.056 | 0.072 | -0.094 | -0.068 | 0.083 | 0.022 | 0.058 | 0.01 | 0.087 | -0.061 | 0.067
10 | RABGAP1L isoform 5 (UniProt Q5R372) | -0.027 | 0.017 | -0.053 | -0.056 | -0.014 |  |  | -0.071 |  |  | 0.117 | 0.108 | -0.008 | 0.05 | -0.071 | 0.065 | -0.097 | 0.007 | -0.027 | 
11 | RAF1 isoform 2 (UniProt P04049) | -0.029 | -0.167 | -0.105 | -0.036 | 0.078 | -0.075 | 0.125 | 0.176 | 0.737 (active) | -0.069 | 0.035 | 0.085 | -0.024 | -0.102 | 0.139 | -0.246 |  | -0.067 | 0.051 | 0.207
12 | SENP6 (UniProt Q9GZR1) | 0.028 | -0.008 | -0.062 | 0.063 | -0.018 | -0.131 | 0.003 | -0.034 | 0.016 | 0 | 0.029 | 0.115 | -0.077 | 0.088 | -0.016 | 0.016 | 0.028 | 0.039 | 0.066 | 0.076
13 | SDHAF4 (UniProt Q5VUM1) | 0.139 | 0.072 | 0.079 | 0.086 | -0.037 |  | -0.067 | -0.032 | -0.01 |  | -0.072 | 0.034 | -0.01 | -0.223 | -0.073 | -0.026 | 0.026 | 0.096 | -0.154 | 
14 | ROCK1 (UniProt Q13464) | -0.006 | -0.056 | -0.052 | -0.009 | -0.016 | -0.023 | 0.021 | 0.122 | 0.031 | -0.015 | 0.037 | -0.028 | 0.003 | -0.005 | 0.067 | 0.246 (active) | -0.012 | -0.005 | 0.012 | -0.012
15 | RAB8B (UniProt Q92930) | 0.084 | -0.058 | -0.098 | -0.054 | 0.006 | -0.004 | -0.014 | 0.056 | -0.062 | -0.06 | 0.258 | -0.076 | 0.045 | -0.017 | -0.035 | -0.064 | 0.021 | -0.076 | 0.023 | -0.096
